DENV2 CPE rescue: DENV2-induced cell death inhibition; CPE inhibition, % at 9.99 µM; DENV2-infected cells, cytopathic effect rescue, plate reader; AID 651640; actives 1.7% (n = 350,000); in the data active = CPE inhibition above about 20%, passing the limit was not always enough; inconclusive = no clear call, values can overlap the other calls; tested in BHK-21 cells;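 note: 0% = median of neutral control wells and 100% = median of positive control wells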
PDI turbidity: blocks human protein disulfide isomerase activity; inhibition, % at 10 µM; actives 0.052% (n = 350,000); AID 588391; PDI insulin aggregation turbidity, A650, 90 min;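 active = mean inhibition across replicates of 30% or more, whatever share of single replicates reach that level; inconclusive = mean inhibition below 30% while every single replicate reaches 30%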
ERp5 inh: blocks human ERp5 reductase activity on insulin. Q15084. ERp5 insulin aggregation, absorbance 650 nm, 90 min. inhibition, % at 9.99 µM. actives 0.05% (n = 350,000);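 active = mean replicate inhibition above about 25%, with every replicate also reaching it, limit read from the data, passing the limit was not always enough; inconclusive = only one of those two criteria met; inactive = neither criterion met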
Target sequence (Q15084 whole entry, looked up): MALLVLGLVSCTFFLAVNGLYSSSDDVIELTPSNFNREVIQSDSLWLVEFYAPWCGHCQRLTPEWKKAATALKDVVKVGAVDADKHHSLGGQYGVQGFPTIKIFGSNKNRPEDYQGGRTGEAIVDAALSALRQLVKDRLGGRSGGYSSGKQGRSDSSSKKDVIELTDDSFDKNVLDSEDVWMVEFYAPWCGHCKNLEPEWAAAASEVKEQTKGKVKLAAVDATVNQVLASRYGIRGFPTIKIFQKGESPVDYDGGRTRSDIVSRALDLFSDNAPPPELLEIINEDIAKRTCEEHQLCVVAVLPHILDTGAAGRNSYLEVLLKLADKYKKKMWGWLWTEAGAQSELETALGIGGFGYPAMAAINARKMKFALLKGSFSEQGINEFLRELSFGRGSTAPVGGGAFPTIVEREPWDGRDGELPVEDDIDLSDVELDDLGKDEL
MLL AF4-AF9 inh: inhibitors of human MLL-AF4/AF9 interaction; P42568; AlphaScreen, biotin-AF4 peptide binding to FLAG-AF9; inhibition, % at 10 µM; actives 0.47% (n = 350,000);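 active = every replicate reaching a set inhibition limit, whatever the replicate mean, cut at about 25% in these data; inconclusive = mean inhibition reaches that limit but some replicates miss it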;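 note: 0% = plate neutral control median and 100% = total signal loss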
ERAP1 inh: blocks human ERAP1 aminopeptidase activity; actives 0.15% (n = 340,000); AID 652197; recombinant ERAP1, Leu-AMC fluorescence, 60 min; Q9NZ08; inhibition, % at 10.7 µM;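 active = mean replicate inhibition of at least 30%, or all replicates individually reaching that 30% level; inactive = mean below 30% and not every replicate reaching it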;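 note: 0% = neutral control wells and 100% = L-leucinethiol positive control wells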
* = called active by the depositor; ? = inconclusive; . = not tested or not shown; ! = not confirmed by another sample. Only some compounds are listed: those with a hit (about 1.8% of all), similar ones and a draw of the others.

SMILES | DENV2 CPE rescue | PDI turbidity | ERp5 inh | MLL AF4-AF9 inh | ERAP1 inh
CO[C@@H]1CN(C)C(=O)c2ccc(NC(=O)CC(F)(F)F)cc2OC[C@H](C)N(C(C)=O)C[C@@H]1C | 108.0* | . | -2.5 | -3.9 | 0.2
Cc1ccc(CNC(=O)c2cccc3c2C(=O)c2ccc(N4CCOCC4)cc2S3(=O)=O)cc1 | 31.1* | -1.9 | -0.3 | 1.6 | 0.5
COC1=C(Nc2ccc(OC)cc2)C(=O)c2ccccc2C1=O | . | -5.9 | . | . | .
CC=Cc1ccc2n(c1=O)C[C@H]1[C@H](CO)[C@@H](C(=O)NC3CCC3)[C@@H]2N1C(=O)c1ccccn1 (mixture of isomers) | 6.6 | . | 1.0 | 0.4 | 0.2
N#CC(C#N)=c1ccc2c(c1)N1C3=C(CCCC3)CC3CCCCC31N=2 (configuration not stated) | . | -8.3 | . | . | .
N#C[C@@H]1[C@H](c2ccc(C3=CCCCC3)cc2)[C@H](CO)N1C(=O)C1CCOCC1 | 29.7* | . | 3.6 | 1.6 | -1.5
CNC[C@H]1Oc2ccc(NC(=O)C3CCCCC3)cc2CC(=O)N([C@H](C)CO)C[C@@H]1C | 90.2*! | 5.4 | 3.0 | 2.4 | -3.6
CS(=O)(=O)Nc1ccc2c(c1)[C@@H]1C[C@H](CC(=O)NCC3CC3)O[C@@H](CO)[C@@H]1O2 | 0.7 | . | -0.9 | 1.1 | 1.4
CC(/C=N/NC(=O)c1c(Br)cnn1C)=C\c1ccccc1 | . | -4.3 | . | . | .
COC(=O)C(=O)C1CCc2c(Cl)cc(OC)c(OC)c2C1=O (configuration not stated) | 64.7* | 18.0 | 3.6 | 0.5 | -5.3
Cc1noc(C)c1NC(=O)N(C)C[C@H]1OCCCC[C@H](C)Oc2ccc(NC(=O)Nc3ccc(C(F)(F)F)cc3)cc2C(=O)N([C@H](C)CO)C[C@@H]1C | -3.4 | . | -3.1 | 2.2 | -0.2
C[C@@H]1CN([C@@H](C)CO)C(=O)Cc2cc(N(C)C)ccc2O[C@H]1CN(C)Cc1ccccc1 | -1.4 | . | -1.0 | 14.4 | -2.0
CNC[C@H]1Oc2ccc(NC(=O)CCN3CCOCC3)cc2CC(=O)N([C@@H](C)CO)C[C@@H]1C | -2.4 | . | -1.9 | -4.4 | 1.5
C/C(=N\OCC(=O)Nc1ccccc1C(C)(C)C)c1ccc2c(c1)OCCO2 | -1.0 | -2.6 | 7.4 | 4.2 | 2.1
O=C(C[C@H]1CC[C@H](NS(=O)(=O)c2ccccc2)[C@@H](CO)O1)N1CCN(c2ccccc2)CC1 | -4.9 | . | -4.5 | -14.7 | 0.4
C[C@H](CO)N1C[C@H](C)[C@@H](CN(C)S(=O)(=O)c2ccccc2)Oc2ccc(NS(=O)(=O)c3cccs3)cc2CC1=O | -1.4 | . | 3.3 | -1.2 | -3.1
CCC(=O)Nc1ccc2c(c1)OC[C@@H](C)N(C(C)=O)C[C@@H](C)[C@@H](OC)CN(C)C2=O | 23.9* | . | 6.5 | -1.2 | -0.3
CCC/C(=C1/c2ccccc2C(=O)N1c1ccccc1)c1ccc(O[C@@H]2CCCCO2)cc1 | 36.9* | -1.9 | 9.6 | 8.7 | 19.1
C[C@H](CO)N1C[C@H](C)[C@H](CN(C)C(=O)Nc2ccccc2)Oc2c(NC(=O)Nc3ccccc3)cccc2C1=O | -1.2 | . | -4.0 | 3.3 | 3.6
CN1CCN(C(=S)c2cn(Cc3ccc(Br)cc3)c3ccccc23)CC1 | 8.1 | 0.8 | -0.3 | 27.0* | 2.7
C[C@@H]1CN([C@H](C)CO)C(=O)c2cc(NS(C)(=O)=O)ccc2O[C@H]1CN(C)C(=O)Nc1ccc2c(c1)OCO2 | -1.4 | . | -1.3 | -5.6 | 0.3
Cc1nc2cc(NC(=O)c3ccc([N+](=O)[O-])s3)ccc2s1 | 72.8* | 17.1 | 1.7 | 0.7 | -4.7
Cc1ccccc1/C=C/c1cc[n+](C)cc1 | -0.2 | 4.2 | -1.6 | 1.7 | 31.1*
O=C(C[C@H]1CC[C@@H]2[C@H](COC[C@H](O)CN2Cc2cccc(C(F)(F)F)c2)O1)NCCc1ccccc1 | 14.8 | . | -24.1 | -15.3 | 1.9
CCOC(=O)C1CCN(C(=S)NC2CC3C=CC2C3)CC1 (configuration not stated) | 6.9 | -2.0 | -6.7 | 31.8* | -2.0
SMILES | DENV2 CPE rescue | PDI turbidity | ERp5 inh | MLL AF4-AF9 inh | ERAP1 inh
C[C@H](CO)N1C[C@H](C)[C@H](CN(C)S(=O)(=O)c2cn(C)cn2)Oc2ncc(/C=C/c3ccccc3)cc2C1=O | -7.8 | . | -5.1 | 2.4 | -2.5
CC(=O)NC[C@@H]1[C@H](c2ccc(-c3ccccc3F)cc2)[C@H](CO)N1C(=O)C1CC1 | 0.0 | . | -2.5 | -0.9 | -0.6
O=C(CSc1nnc(-c2ccncc2)o1)Nc1cc(Cl)ccc1C(=O)O | 39.1* | 0.1 | 5.0 | -9.9 | 0.2
COc1ccc(C[C@@H]2CCn3cc(nn3)COC[C@@H](C(C)C)NC2=O)cc1 | 7.1 | . | 1.4 | -0.8 | 0.7
COC(=O)C1=C[C@@H](C(=O)OC)[C@@H]2C3=C(C(=O)[C@@]2(C)NC(=O)c2ccccc2)[C@H](C)C(C(=O)OC)=C(C(=O)OC)[C@@H]3C1 | 24.4* | 1.4 | 2.6 | 0.0 | -1.8
COc1ccc(CCC(=O)Nc2cc(S(=O)(=O)N3CCOCC3)ccc2OC(C)C)cc1 | 70.4* | -7.6 | -9.9 | 3.1 | -3.2
COc1ccc(/C=C2\SC(=O)N(CCCC(=O)Nc3ccc(C(=O)O)cc3)C2=O)cc1 | 96.5* | -5.2 | -1.4 | -4.0 | -0.2
C[C@@H]1CN([C@H](C)CO)C(=O)c2cc(N(C)C)ccc2O[C@H]1CN(C)CC1CCCCC1 | . | . | . | 3.5 | .
Cc1ccc(S(=O)(=O)NCc2ccccc2)cc1C(=O)N1CCN(S(=O)(=O)c2ccccc2F)CC1 | 58.1* | -7.9 | 3.6 | 2.3 | -1.7
CO[C@@H]1CN(C)C(=O)c2ccc(NC(=O)c3cccc(F)c3)cc2OC[C@H](C)N(C(C)=O)C[C@@H]1C | 34.1* | . | -1.7 | -1.1 | 0.1
CC1(C(=O)NCc2ccccc2)Cc2c(-c3cccc(C(F)(F)F)c3)ccnc2O1 (configuration not stated) | -1.3 | -42.1 | -6.2 | 1.8 | 1.4
C[C@@H]1CN([C@@H](C)CO)C(=O)c2cc(C#CCC3CCCC3)cnc2O[C@@H]1CN(C)C(=O)CN(C)C | -3.0 | . | -0.7 | 5.6 | -2.9
CO[C@@H]1CN(C)C(=O)c2ccc(NC(=O)Nc3ccc(F)cc3)cc2OC[C@@H](C)N(C(=O)c2cnccn2)C[C@H]1C | -0.7 | . | -3.6 | 2.4 | 1.5
COCCNC(=O)COc1ncnc2ccc(Br)cc12 | . | 6.4 | . | . | .
C#CCOCCOCCOCCNc1nc(N2CCN(C(=O)[C@H]([C@@H](C)CC)n3cc([C@@H](N)CO)nn3)CC2)nc(N2CCN(C(=O)[C@H](CCCCN)n3cc([C@@H](N)CO)nn3)CC2)n1 | 11.6 | -3.6 | 1.4 | 2.3 | -2.7
CN1c2ccc(-c3ccccc3)cc2[C@H]2[C@H](CCN2C(=O)CC2CC2)[C@H]1CO | . | . | . | -9.2 | .
COc1ccc(NC(=O)Nc2ccc3c(c2)C(=O)N([C@H](C)CO)C[C@@H](C)[C@H](CN(C)CC2CC2)OCCCC[C@@H](C)O3)cc1 | 1.5 | . | 4.3 | 27.7* | -0.5
C[C@H](CO)N1C[C@H](C)[C@@H](CN(C)C)Oc2ccc(NC(=O)Nc3cccc4ccccc34)cc2CC1=O | 38.8* | . | -1.1 | 4.6 | -2.3
CC(C)NC(=O)Nc1cccc2c1O[C@H](CN(C)C(=O)Nc1ccccc1)[C@H](C)CN([C@H](C)CO)C2=O | 42.4* | . | -0.1 | -3.0 | -2.9
C[C@@H]1CN([C@@H](C)CO)C(=O)c2cc(NC(=O)C3CCCCC3)ccc2O[C@H]1CN(C)C(=O)Nc1ccc(F)cc1 | 2.0 | . | 3.7 | 0.4 | 1.6
COc1ccc(NC(=S)NC(=O)/C=C/c2ccccc2)cc1 | 37.8* | 5.1 | 0.2 | 1.9 | -1.8

Assay outcomes as filed in PubChem.
